This passage reports outcome and AC50 results from PubChem BioAssay (EPA / NIEHS).

Activity calls are given as the source filed them. How the source made its calls: active means hit-call score of the fitted dose curve at least 0.9, where 1 is the maximum; inactive means score below 0.9.

Test [1] can be described thus: ATG_DR4_LXR_CIS: Attagene CIS-FACTORIAL HepG2 Assay for human Liver X Receptor (LXR), DR4 submotif (AID 2282929). The following applies: HepG2 Attagene DR4 cis-reporter, mRNA transcription; actives raise or lower the signal. The method, boiled down: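 HepG2 cells were transiently transfected with multiple cis-regulated reporter units and dosed for 24 hours. The DR4 reporter mRNA was quantified by RT-PCR, 6-FAM labelling and capillary electrophoresis. Bidirectional fits used DMSO as baseline.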

For test [2], the target named is Aryl hydrocarbon receptor (Homo sapiens) (UniProt P35869). The test is described as follows: ATG_Ahr_CIS: Attagene CIS-FACTORIAL HepG2 Assay for human Aryl Hydrocarbon Receptor (Ahr) (AID 2282930). The following applies: HepG2 AhR cis-factorial reporter transcription; actives raise or lower the signal. The method, boiled down:
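Transient MRTU transfection of HepG2 → 24 h compound exposure → total RNA, oligo(dT) RT → PCR, 6-FAM extension, HpaI cut → CE fluorescence. DMSO = baseline; bidirectional curve fit.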

A short description of test [3]: ATG_AP_1_CIS: Attagene CIS-FACTORIAL HepG2 Assay for human Activator Protein 1 (AP-1) (AID 2282931). The following applies: HepG2 Attagene cis-factorial AP-1 reporter mRNA; actives raise or lower the signal. The method, boiled down:
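HepG2 cells transiently transfected with cis-element-driven reporter transcription units, dosed for 24 hours. Reporter mRNA measured by RT-PCR, 6-FAM labelling, HpaI digestion and capillary electrophoresis. Bidirectional fitting against DMSO baseline.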

Test [4] is described as follows: ATG_AP_2_CIS: Attagene CIS-FACTORIAL HepG2 Assay for human Activator Protein 2 (AP-2) (AID 2282932). The following applies: HepG2 AP-2 cis-reporter, Attagene transcription factor profiling; actives raise or lower the signal. The method, boiled down:
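Endogenous transcription factor activity is reported through transfected multiplex reporter constructs in HepG2, after 24 h of compound exposure. Transcripts were quantified by RT-PCR and capillary electrophoresis of fluorescent fragments. Bidirectional fit against DMSO.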

A short description of test [5]: ATG_BRE_CIS: Attagene CIS-FACTORIAL HepG2 Assay for human Bone Morphogenetic Protein (BMP) Response Element (BRE) (AID 2282933). The following applies: HepG2 BMP response element reporter, Attagene transcription factor profiling; actives raise or lower the signal. The method, boiled down:
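A HepG2 multiplex reporter system measured inducible reporter mRNA 24 h post-dosing. Detection: RT-PCR, 6-FAM primer extension, HpaI digestion, capillary electrophoresis. Activity fitted bidirectionally relative to DMSO.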

The target in test [6] is Retinoic acid receptor alpha (Homo sapiens) (UniProt P10276). The test is described as follows: ATG_DR5_RAR_CIS: Attagene CIS-FACTORIAL HepG2 Assay for human Retinoic Acid Receptor Alpha (RARE), DR5 submotif (AID 2282934). Conditions: HepG2 Attagene cis-factorial RARE DR5 reporter, mRNA; actives raise or lower the signal. The method, boiled down:
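Transient MRTU transfection of HepG2; 24 h compound treatment; TriZol RNA, oligo(dT) RT, PCR, FAM labelling, capillary electrophoresis. Bidirectional fit vs DMSO. Endogenous TF activity at DR5 RARE.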

Test [7] has as its target Transcription factor E2F1 (Homo sapiens) (UniProt Q01094). Description: ATG_E2F_CIS: Attagene CIS-FACTORIAL HepG2 Assay for human E2F Transcription Factor 1 (AID 2282935). The following applies: HepG2 Attagene cis-reporter, E2F reporter RNA transcripts; actives raise or lower the signal. The method, boiled down: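 Gain or loss of reporter transcript, fitted against DMSO, reflects E2F1-driven transcription. Transiently transfected HepG2 dosed 24 h before RNA isolation. Quantified by fluorescent RT-PCR products separated by capillary electrophoresis.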

Test [8] can be described thus: ATG_E_Box_CIS: Attagene CIS-FACTORIAL HepG2 Assay for human Enhancer Box (E-box) (AID 2282936). Conditions: HepG2 E-box cis-reporter transcription, actives raise or lower the signal. The method, boiled down:
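E-box-driven reporter transcripts measured in transiently transfected HepG2 after 24 h exposure: RNA reverse-transcribed, PCR-amplified, fluorescently labelled, digested and resolved by capillary electrophoresis. Gain or loss relative to DMSO.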

The nature of test [9]: ATG_M_61_CIS: Attagene CIS-FACTORIAL HepG2 Assay for M61 Transcription Factor (Internal Marker) (AID 2282937). The following applies: HepG2 Attagene CIS-FACTORIAL M61 internal marker reporter; actives raise or lower the signal. The method, boiled down:
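HepG2 cells transiently transfected with multiplexed cis-promoter reporter units reporting endogenous transcription factor activity, measured 24 h after dosing. Reporter mRNA quantified by RT-PCR and capillary electrophoresis; bidirectional fit against DMSO baseline.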

The nature of test [10]: ATG_M_19_CIS: Attagene CIS-FACTORIAL HepG2 Assay for M19 Transcription Factor (Internal Marker) (AID 2282939). The following applies: HepG2 Attagene CIS-FACTORIAL M19 internal marker reporter; actives raise or lower the signal. The method, boiled down: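 Chemical-treated HepG2 (24 h) with MRTU constructs; reporter transcripts detected by fluorescent RT-PCR fragment analysis on capillary electrophoresis. Internal background marker, DMSO as baseline.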

The nature of test [11]: ATG_ERE_CIS: Attagene CIS-FACTORIAL HepG2 Assay for Estrogen Response Element (ERE) (AID 2282940). Conditions: HepG2 ERE cis-reporter, Attagene RNA transcript; actives raise or lower the signal. The method, boiled down: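 Human liver cells (HepG2) bearing transiently transfected, promoter-regulated reporter units were exposed 24 h. Reporter mRNA induction was detected by capillary electrophoresis of labelled RT-PCR products and fitted bidirectionally to DMSO.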

The nature of test [12]: ATG_Ets_CIS: Attagene CIS-FACTORIAL HepG2 Assay for human Erythroblast Transformation Specific (ETS) (AID 2282941). The following applies: HepG2 ETS cis-reporter transcription, actives raise or lower the signal. The method, boiled down: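 RT-PCR/capillary electrophoresis fluorescence read-out of reporter mRNA; HepG2 transient multi-reporter transfection; 24 h compound exposure; gain or loss of signal fitted bidirectionally relative to DMSO.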

In test [13] the target is Hepatocyte nuclear factor 3-beta (Homo sapiens) (UniProt Q9Y261). The test is described as follows: ATG_FoxA2_CIS: Attagene CIS-FACTORIAL HepG2 Assay for human Forkhead box A2 (FOXA2) (AID 2282942). Conditions: HepG2 cis-reporter transcription factor activity, 24 h; actives raise or lower the signal. The method, boiled down:
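HepG2 transiently transfected with a multiplexed cis-promoter reporter library read endogenous FOXA2 activity. After 24 h compound exposure, reporter mRNA was quantified by RT-PCR, HpaI digestion and capillary electrophoresis. Bidirectional fit against DMSO.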

Test [14] in a line: ATG_FoxO_CIS: Attagene CIS-FACTORIAL HepG2 Assay for human Forkhead box O (FoxO) (AID 2282943). Conditions: HepG2 Attagene cis-reporter, FoxO element, mRNA; actives raise or lower the signal. The method, boiled down: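 HepG2, transient MRTU transfection (cis element, endogenous TFs). Dose 24 h. TriZol RNA → oligo(dT) RT → PCR → 6-FAM primer extension → HpaI cut → CE. Gain/loss vs DMSO.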

Test [15] in a line: ATG_GATA_CIS: Attagene CIS-FACTORIAL HepG2 Assay for human GATA Binding Protein (AID 2282944). The following applies: HepG2 GATA cis-element reporter, Attagene multiplex mRNA; actives raise or lower the signal. The method, boiled down:
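Transfected cis-reporter HepG2 cells were treated with chemicals for 24 hours. Total RNA was then converted to cDNA, amplified with reporter-specific primers and analysed by fluorescent capillary electrophoresis, using DMSO-treated wells as baseline.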

Test [16] in a line: ATG_GLI_CIS: Attagene CIS-FACTORIAL HepG2 Assay for human Zinc Finger Protein GLI1 (AID 2282945). The following applies: HepG2, Attagene cis-factorial reporter mRNA, GLI element; actives raise or lower the signal. The method, boiled down:
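Bidirectional curve fits relative to DMSO, using reporter mRNA levels from RT-PCR plus capillary electrophoresis. Cells were HepG2 transiently carrying cis-regulated reporter constructs, harvested 24 h after dosing.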

Test [17] can be described thus: ATG_GRE_CIS: Attagene CIS-FACTORIAL HepG2 Assay for human Glucocorticoid Response Elements (GRE) (AID 2282947). The following applies: HepG2 GRE cis-reporter, Attagene multiplex mRNA; actives raise or lower the signal. The method, boiled down:
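Reporter transcripts read by RT-PCR with capillary electrophoresis fluorescence after a 24 h chemical exposure of HepG2 cells transiently transfected with multiple cis-element reporter units. Gain or loss fitted against DMSO.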

A short description of test [18]: ATG_ISRE_CIS: Attagene CIS-FACTORIAL HepG2 Assay for human Interferon Regulatory Factor 1 (IRF1) binding to an Interferon-Stimulated Response Element (ISRE) (AID 2282948). Conditions: HepG2 ISRE cis-reporter (Attagene), mRNA transcription readout; actives raise or lower the signal. The method, boiled down: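 Read-out: fluorescent RT-PCR products resolved by capillary electrophoresis, reporting endogenous transcription factor activity via ISRE-driven reporter mRNA in transfected HepG2 cells dosed for 24 h; gain or loss fitted relative to DMSO.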

Test [19] deals with Bile acid receptor (Homo sapiens) (UniProt Q96RI1). Description: ATG_IR1_CIS: Attagene CIS-FACTORIAL HepG2 Assay for human Nuclear Receptor Subfamily 1 Group H Member 4 (NR1H4), IR1 submotif (AID 2282946). Conditions: IR1 reporter transcription, actives raise or lower the signal. The method, boiled down:
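HepG2 cells transiently transfected with multiplexed cis-element reporter units read endogenous transcription factor activity. After 24 h compound exposure, reporter mRNA was quantified by RT-PCR, fluorescent labelling, HpaI digestion and capillary electrophoresis; bidirectional fitting versus DMSO baseline.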

Test [20] is described as follows: ATG_EGR_CIS: Attagene CIS-FACTORIAL HepG2 Assay for human Early Growth Response 1 (EGR1) (AID 2282938). Conditions: HepG2 Attagene CIS-FACTORIAL EGR reporter mRNA; actives raise or lower the signal. The method, boiled down:
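HepG2 cells transiently transfected with cis-element-driven multiplexed reporter units, dosed for 24 h. EGR1-element reporter mRNA quantified by RT-PCR, 6-FAM labelling, HpaI digestion and capillary electrophoresis; bidirectional fit versus DMSO.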

Chain of Hepatocyte nuclear factor 3-beta (Homo sapiens) (Q9Y261 whole entry, looked up): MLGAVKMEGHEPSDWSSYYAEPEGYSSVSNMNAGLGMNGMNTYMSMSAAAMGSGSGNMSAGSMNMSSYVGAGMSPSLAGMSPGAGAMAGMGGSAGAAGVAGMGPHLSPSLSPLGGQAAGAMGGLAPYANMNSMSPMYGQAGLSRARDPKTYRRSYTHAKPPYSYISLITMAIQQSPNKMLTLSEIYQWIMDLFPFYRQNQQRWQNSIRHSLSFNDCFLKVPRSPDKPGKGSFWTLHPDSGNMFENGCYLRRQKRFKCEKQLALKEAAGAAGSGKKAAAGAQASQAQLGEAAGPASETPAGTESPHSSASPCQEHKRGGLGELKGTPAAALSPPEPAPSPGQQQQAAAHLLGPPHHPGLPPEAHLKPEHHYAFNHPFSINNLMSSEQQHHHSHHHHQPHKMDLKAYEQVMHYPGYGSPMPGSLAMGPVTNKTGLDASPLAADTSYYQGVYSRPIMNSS
Chain of Aryl hydrocarbon receptor (Homo sapiens) (P35869 whole entry, looked up): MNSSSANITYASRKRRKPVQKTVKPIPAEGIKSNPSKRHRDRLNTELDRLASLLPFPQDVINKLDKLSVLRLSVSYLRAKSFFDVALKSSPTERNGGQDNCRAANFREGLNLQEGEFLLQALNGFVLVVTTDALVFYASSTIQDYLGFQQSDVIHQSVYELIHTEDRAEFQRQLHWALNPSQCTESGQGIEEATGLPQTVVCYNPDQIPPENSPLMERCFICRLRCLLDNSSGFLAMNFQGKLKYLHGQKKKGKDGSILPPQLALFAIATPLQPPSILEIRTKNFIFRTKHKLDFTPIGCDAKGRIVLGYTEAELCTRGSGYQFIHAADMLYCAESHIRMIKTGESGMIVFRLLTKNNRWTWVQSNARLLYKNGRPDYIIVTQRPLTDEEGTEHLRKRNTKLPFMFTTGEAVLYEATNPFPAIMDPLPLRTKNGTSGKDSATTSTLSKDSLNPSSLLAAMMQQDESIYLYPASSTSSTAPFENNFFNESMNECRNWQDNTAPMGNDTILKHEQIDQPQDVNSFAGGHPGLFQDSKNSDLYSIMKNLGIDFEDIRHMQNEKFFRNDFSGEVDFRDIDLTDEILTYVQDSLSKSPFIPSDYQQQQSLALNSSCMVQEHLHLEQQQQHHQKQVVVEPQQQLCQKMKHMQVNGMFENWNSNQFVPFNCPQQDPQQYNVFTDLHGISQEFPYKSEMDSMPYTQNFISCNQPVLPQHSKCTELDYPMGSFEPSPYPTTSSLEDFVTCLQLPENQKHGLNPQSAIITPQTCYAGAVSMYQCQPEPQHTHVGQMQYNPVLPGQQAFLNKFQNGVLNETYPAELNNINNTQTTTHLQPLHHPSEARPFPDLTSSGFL
Chain of Transcription factor E2F1 (Homo sapiens) (Q01094 whole entry, looked up): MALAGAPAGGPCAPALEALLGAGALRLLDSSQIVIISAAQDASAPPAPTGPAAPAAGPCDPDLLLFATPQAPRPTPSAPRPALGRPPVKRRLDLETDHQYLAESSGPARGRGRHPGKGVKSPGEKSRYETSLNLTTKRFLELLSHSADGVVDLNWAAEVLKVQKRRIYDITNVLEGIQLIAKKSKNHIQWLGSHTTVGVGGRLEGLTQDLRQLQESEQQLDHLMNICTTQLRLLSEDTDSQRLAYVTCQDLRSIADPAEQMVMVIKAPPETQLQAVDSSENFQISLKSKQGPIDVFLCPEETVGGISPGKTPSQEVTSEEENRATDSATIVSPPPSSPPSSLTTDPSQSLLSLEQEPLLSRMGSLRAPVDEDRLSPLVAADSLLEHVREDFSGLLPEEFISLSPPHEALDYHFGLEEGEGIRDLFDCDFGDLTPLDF
Chain of Retinoic acid receptor alpha (Homo sapiens) (P10276 whole entry, looked up): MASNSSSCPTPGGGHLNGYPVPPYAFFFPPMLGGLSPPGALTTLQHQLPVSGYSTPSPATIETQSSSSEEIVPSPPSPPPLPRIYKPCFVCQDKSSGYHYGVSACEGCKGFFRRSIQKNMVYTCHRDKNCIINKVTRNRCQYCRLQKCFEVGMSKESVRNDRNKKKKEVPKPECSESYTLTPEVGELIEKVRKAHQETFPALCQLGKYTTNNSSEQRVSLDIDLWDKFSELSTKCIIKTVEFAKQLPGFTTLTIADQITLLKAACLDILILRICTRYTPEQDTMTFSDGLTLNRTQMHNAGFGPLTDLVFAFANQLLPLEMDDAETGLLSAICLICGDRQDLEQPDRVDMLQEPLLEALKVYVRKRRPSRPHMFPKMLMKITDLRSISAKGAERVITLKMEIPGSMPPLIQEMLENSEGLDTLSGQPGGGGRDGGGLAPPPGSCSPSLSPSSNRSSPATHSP
Chain of Bile acid receptor (Homo sapiens) (Q96RI1 whole entry, looked up): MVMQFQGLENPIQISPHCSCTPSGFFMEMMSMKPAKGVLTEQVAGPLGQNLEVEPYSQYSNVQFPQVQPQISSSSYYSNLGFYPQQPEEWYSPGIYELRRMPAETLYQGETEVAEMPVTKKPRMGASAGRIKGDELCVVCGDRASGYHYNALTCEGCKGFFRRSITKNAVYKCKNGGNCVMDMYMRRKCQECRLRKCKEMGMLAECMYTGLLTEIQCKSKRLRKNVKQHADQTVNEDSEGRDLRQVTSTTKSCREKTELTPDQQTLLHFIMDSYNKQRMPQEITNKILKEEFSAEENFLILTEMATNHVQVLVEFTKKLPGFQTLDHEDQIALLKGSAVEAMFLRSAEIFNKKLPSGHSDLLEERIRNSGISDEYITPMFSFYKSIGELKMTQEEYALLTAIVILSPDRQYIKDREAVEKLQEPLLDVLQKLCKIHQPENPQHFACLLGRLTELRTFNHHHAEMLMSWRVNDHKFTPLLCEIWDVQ

`CCN(CCO)CCO`: the result in test [1], in [2], in test [3], in test [4], in test [5] and in test [6] was inactive. Moreover, the outcome in test [7], in test [8], in test [9], in [10], in test [11] and in test [12] was inactive. For the same molecule, the outcome in test [13], in test [14], in test [15], in test [16], in test [17] and in test [18] was inactive.
As for `O=C(O)COc1cc(Cl)c(Cl)cc1Cl`, the outcome in test [1], in test [2], in test [3], in test [4], in test [5] and in test [6] was inactive. The result in [7], in test [8], in test [9], in [10], in test [12] and in test [13] was inactive. Besides, the call in test [14], in test [15], in test [16], in [19], in test [17] and in test [18] was inactive.
Regarding `CCCCCCCCCCCCCl`, the molecule was called inactive in [1], in test [2], in test [3], in test [4], in test [5] and in test [6]. The molecule was classed as inactive in test [7], in [8], in test [20], in [10], in [11] and in [13]. The call in [14], in test [15], in test [16], in test [17] and in test [18] was inactive.
As to `C=CCc1ccccc1O`, the result in [1], in [2], in test [3], in [4], in test [5] and in [6] was inactive. The molecule was classed as inactive in test [7], in test [8], in test [20], in test [10], in test [12] and in test [14]. Also, the call in test [15], in test [16], in [19], in test [17] and in test [18] was inactive. Besides, in [11], the AC50 is 29.2 µM (active).

As usually defined, the AC50 is the concentration giving half of the maximal activity seen.
